# Reference: PubChem BioAssay AID1626 (SRMLSC, 2009)
# The whole screen tested about 220,000 compounds, of which about 2,000 (0.91%) were called active. Inconclusive results (about 2%) are left out. Only a sample is shown. Results with a measured potency or affinity are listed apart. Unmarked numbers belong to inactive results. No stated cut-off is given here; in the data, inconclusive means inhibition above about 80% without an active follow-up result; inactive means below that; test concentration not stated here.
# Experiment: M. tuberculosis H37Rv growth inhibitors, H37Rv strain (AID 1626);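 further: bacteria incubated seven days before Alamar blue readout; 0% = bacteria only wells and 100% = bacteria with antibiotic wells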
# Settings: active compounds read high, concentration not given here
row,Compound,inhibition [%]
1,O=C1c2ccccc2C(Nc2ccc(S(=O)(=O)N3CCOCC3)cc2)N1Cc1ccco1 (stereo not drawn),-2.41
2,CC(CC(=O)N1CCN(c2ccc(C(F)(F)F)cn2)CC1)n1ccnc1 (stereo not drawn),1.81
3,O=C(Cc1ccc(-n2c(=O)c3sccc3n(CC(=O)Nc3ccccc3F)c2=O)cc1)NCc1ccco1,-10.9
4,COc1cc(C(CCN2CCCC2)c2c(OC)cc(OC)c3c(-c4ccccc4)cc(=O)oc23)cc(OC)c1OC (stereo not drawn),-3.05
5,COc1ccc(C(CC(=O)N2CCCC(C)C2)c2c(OC)cc(OC)c3c(-c4ccccc4)cc(=O)oc23)cc1 (stereo not drawn),-5.32
6,COc1cc(C(CCN2CCCC(C)C2)c2c(OC)cc(OC)c3c(-c4ccccc4)cc(=O)oc23)cc(OC)c1OC (stereo not drawn),71
7,COc1cc(OC)c2c(-c3ccccc3)cc(=O)oc2c1C(CC(=O)N1CCOCC1)c1ccc(N(C)C)cc1 (stereo not drawn),-7.25
8,O=C(Cc1c(Cl)cccc1Cl)Nc1cccc(S(=O)(=O)N2CCOCC2)c1,9.23
9,OC(COc1ccc(-c2ccccc2)cc1)CN1CCOCC1 (stereo not drawn),8.22
10,CCOc1ccccc1NC(=O)Cn1c(=O)oc2ccccc21,6.54
11,Cc1nn(-c2ccccn2)c2c1C(c1c(F)cccc1Cl)C1=C(N2)c2ccccc2C1=O (stereo not drawn),8.57
12,Cc1nn(-c2ccccn2)c2c1C(c1ccccc1Cl)C1=C(N2)c2ccccc2C1=O (stereo not drawn),5.6
13,Cc1cc(C)c(C#N)c(Oc2ccc(O)cc2)n1,8.87
14,O=C1C=C(c2cccs2)CC(c2cccs2)C1n1cnc([N+](=O)[O-])c1 (stereo not drawn),8.22
15,CC(=O)C1C(=O)C=C(c2cccs2)CC1c1ccccc1 (stereo not drawn),2.98
16,Cc1ccc(S(N)(=O)=O)c(C)c1N1CCCC1=O,-3.84
17,Cc1ccc(-c2noc(CCC(=O)Nc3ccc4c(c3)OCO4)n2)cc1,67.5
18,COc1ccc(-c2noc(CCC(=O)Nc3cc(Cl)c(OC)cc3OC)n2)cc1,14.3
19,COc1ccc(-c2noc(CCC(=O)Nc3cc(OC)ccc3OC)n2)cc1,3.07
20,COc1cc(OC)c(NC(=O)CCc2nc(-c3ccc(C)cc3)no2)cc1Cl,-0.67

row,Compound,inhibition [%]
1,COc1ccc(-c2noc(CCC(=O)Nc3cccc(C)c3)n2)cc1,78.2
2,COc1ccc(CCC(=O)Nc2ccc3c(c2)OCCO3)cc1,-2.09
3,COc1ccc(-c2noc(CCC(=O)NCCCN3CCN(c4ccc(F)cc4)CC3)n2)cc1,8.36
4,Cc1ccc(-c2noc(CCC(=O)NCCCN3CCN(c4ccc(F)cc4)CC3)n2)cc1,-9.54
5,CCOc1ccc(-c2nc(N)ncc2Oc2ccc(OC)cc2)c(O)c1,1.63
6,CCOc1ccc(CN2CCN(Cc3cccc4c3OCO4)CC2CCO)cc1 (stereo not drawn),5.32
7,CC(OC(=O)c1ccc(Cl)c(S(=O)(=O)Nc2ccc(F)cc2)c1)C(=O)NC(N)=O (stereo not drawn),-1.89
8,CCn1c(NN=O)nc2ccccc21,3.63
9,CC(=O)C1=C(C)NC(=O)NC1c1cccs1 (stereo not drawn),-8.1
10,COc1cc(/C=C(\C#N)c2ccccn2)ccc1OCC(=O)Nc1ccc(Br)cc1,-1.03
11,C#CC1(NC(=O)NC(C)(C)C)CCCCC1,2.25
12,COc1ccccc1NC(=O)COC(=O)c1cnc(C)cn1,0.5
13,CCc1cc(C(c2cccc(OC)c2)N2CCOCC2)c(NC(=O)c2ccccc2)s1 (stereo not drawn),2.32
14,CCOC(=O)C1(CC/C(C)=N\NC(N)=O)CC(C)(C)OC1=O (stereo not drawn),-7.16
15,Cc1nnc(C)n1/N=C/c1cccc(Oc2ccccc2)c1,5.69
16,COC(=O)c1ccsc1NC(=O)C1=COCCO1,2.57
17,O=C(NCc1ccccc1)C(=O)Nc1nc(C23CC4CC(CC(C4)C2)C3)cs1,6.64
18,CNc1nc(C23CC4CC(CC(C4)C2)C3)cs1,2.54
19,CCn1c(SCC(=O)Nc2ccccc2C(=O)OC)nnc1-c1cccc(C)c1,-2.01
20,O=C(Nc1nc2ccccc2n1CCN1CCCC1)C1CCCCC1,-3.71

row,Compound,inhibition [%]
1,CCCCn1c(NC(=S)Nc2ccccc2)nc2ccccc21,9.5
2,O=C(Nc1nc2ccccc2n1CCN1CCCCC1)C1CCCCC1,4.2
3,CN(C)CCCn1c(NC(=O)C2CCCCC2)nc2ccccc21,3.22
4,O=C(Cc1ccccc1)Nc1cccc(N2CCCC2)c1,2.44
5,Cc1nnc(NN)n(N)c1=O,-3.11
6,O=C(N/C(=C/C=C\c1ccccc1)C(=O)N1CCOCC1)c1ccc(Br)cc1,64.4
7,CCCCOc1ccc(C(=O)N/C(=C/C=C/c2ccccc2)C(=O)O)cc1,-8.39
8,CCC(=O)Nc1ccc(NC(=S)NC(=O)c2cc3ccccc3o2)cc1,15.4
9,Cc1ccc(S(=O)(=O)NCC(=O)N(CC(=O)NCC2CCCO2)Cc2ccco2)cc1 (stereo not drawn),11.1
10,O=C(O)c1ccccc1C(=O)c1ccc(N2CCOCC2)c([N+](=O)[O-])c1,3.64
11,O=[N+]([O-])c1cc(Cl)ccc1N1CCOCC1,-3.75
12,O=C(OCC(=O)N1CCOCC1)c1ccc(N2CCOCC2)c([N+](=O)[O-])c1,-0.57
13,COc1ccc(C(=O)c2ccc(N3CCOCC3)c([N+](=O)[O-])c2)cc1,-2.74
14,Cc1ccc(OC(=O)c2ccc(N3CCOCC3)c([N+](=O)[O-])c2)cc1,54.1
15,O=C(Nc1ccccc1N1CCOCC1)c1ccc(N2CCOCC2)c([N+](=O)[O-])c1,6.98
16,Cc1sc(NC(=O)CSc2nnc(-c3ccccc3)o2)c(C#N)c1C,-2.26
17,CCOc1ccc(NC(=O)CC2SC(N)=NC2=O)c([N+](=O)[O-])c1 (stereo not drawn),2.3
18,COC(=O)c1ccc(NC(=O)CN2C(=O)C3C4C=CC(C4)C3C2=O)cc1 (stereo not drawn),1.35
